Compound activity: PubChem BioAssay, National Center for Advancing Translational Sciences (NCATS)
HP1b binding inh: inhibitors of HP1-beta chromodomain binding to methylated histone tails; 390,000 compounds, 0.56% hits; Potency, µM (highest dose often 114 µM), inactives show at the top dose activity change, negative = inhibition, usual class: inhibitors; AID 540317; AlphaScreen HP1-beta / biotin-H3K9me3 peptide binding; note: potency is the fitted concentration of half-maximal effect; nearly all actives have a fitted effect of over 70% in size
Target sequence (P83916 whole entry, looked up): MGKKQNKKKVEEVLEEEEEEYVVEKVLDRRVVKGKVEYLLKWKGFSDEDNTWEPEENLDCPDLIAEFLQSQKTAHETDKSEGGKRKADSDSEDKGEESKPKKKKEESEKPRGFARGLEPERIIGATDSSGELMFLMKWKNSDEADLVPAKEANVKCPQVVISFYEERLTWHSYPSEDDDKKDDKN
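Compound inhibition of the preformed complex between 50 nM HP1-beta and 50 nM biotinylated H3K9me3 peptide was read by AlphaScreen. Buffer was PBS pH 7.4 with 0.01% Tween-20. Incubations ran 30 min at room temperature, with 10 ug/mL donor/acceptor beads.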
CtBP-E1A blk: CtBP/E1A binding inhibition | activity change, % (no concentration beside the values) | AlphaScreen GST-E1A/His-CtBP binding, 1536-well; active compounds read low | 340,000 compounds, 0.49% hits | AID 651724; in the data active = activity change below about -65%; inconclusive = mostly about -30% to -63%; note: % is set by controls: 0 for no effect and ±100 for the full control effect
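Steps: dispense buffer (Tris pH 8.0, NaCl 300 mM, TCEP 1 mM, BSA, Tween 20); add 5X protein mix (GST-E1A, His-CtBP, 125 nM each); pin 23 nL compound; 2 h at 37 °C, dark; add 5X beads (50 ug/mL); 1 h; read.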
BAZ2B inh: BAZ2B (human) inhibition | Q9UIF8 | AlphaScreen BAZ2B-H3K14Ac peptide displacement | Potency, µM (top dose mostly 114 µM), inactives show top-dose activity change, negative = inhibition, usual class: inhibitors | 360,000 compounds, 4.4% hits | AID 504333; note: potency is the fitted concentration of half-maximal effect; % is set by controls: 0 for no effect and ±100 for the full control effect; nearly all actives have a fitted effect of over 60% in size
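BAZ2B (50 nM) with biotin-H3(5-23)K14Ac peptide (50 nM) in PBS pH 7.4, 0.01% Tween-20, preformed 30 min, then compound 30 min at room temperature; top concentration 110uM. AlphaScreen streptavidin donor/nickel chelate acceptor beads (10 ug/mL final), 20 min dark, signal read.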
Six1-Eya2 inh: inhibitors of human Six1/Eya2 interaction. Q15475+O00167. AlphaScreen GST-Six1/His-Eya2 binding, biochemical; active compounds read low. activity change, % (no concentration beside the values). 360,000 compounds, 0.56% hits. AID 651725; in the data active = activity change below about -65%; inconclusive = mostly about -30% to -63%; note: % is set by controls: 0 for no effect and ±100 for the full control effect
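Homogeneous AlphaScreen proximity assay pairing GST-Six1 with His-tagged Eya2 (added as 5X mix: 250 nM and 500 nM) in 50 mM Tris pH 8.0, 300 mM NaCl, 1 mM TCEP. Glutathione donor and nickel acceptor beads; 1 h, 37 °C, dark.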
JMJD2A Tudor inh: blocks the human JMJD2A Tudor domain; O75164; AlphaScreen JMJD2A-Tudor / H3K4me3 peptide binding; Potency, µM (doses to about 114 µM), inactives show top-dose activity change, negative = inhibition, usual class: inhibitors; 390,000 compounds, 4.4% hits; note: potency is the fitted concentration of half-maximal effect; % is set by controls: 0 for no effect and ±100 for the full control effect; nearly all actives have a fitted effect of over 50% in size
TDP1 block: TDP1 (human) enzyme inhibition | Q9NUW8 | recombinant TDP1, AlphaScreen DNA substrate cleavage | Potency, µM (series often up to 130 µM), for the others: top-dose activity change, negative = inhibition, most hits filed as inhibitors | 350,000 compounds, 0.28% hits | AID 485290; note: potency is the fitted concentration of half-maximal effect; % is set by controls: 0 for no effect and ±100 for the full control effect; nearly all actives have a fitted effect of over 40% in size
Target sequence (Q9NUW8 whole entry, looked up): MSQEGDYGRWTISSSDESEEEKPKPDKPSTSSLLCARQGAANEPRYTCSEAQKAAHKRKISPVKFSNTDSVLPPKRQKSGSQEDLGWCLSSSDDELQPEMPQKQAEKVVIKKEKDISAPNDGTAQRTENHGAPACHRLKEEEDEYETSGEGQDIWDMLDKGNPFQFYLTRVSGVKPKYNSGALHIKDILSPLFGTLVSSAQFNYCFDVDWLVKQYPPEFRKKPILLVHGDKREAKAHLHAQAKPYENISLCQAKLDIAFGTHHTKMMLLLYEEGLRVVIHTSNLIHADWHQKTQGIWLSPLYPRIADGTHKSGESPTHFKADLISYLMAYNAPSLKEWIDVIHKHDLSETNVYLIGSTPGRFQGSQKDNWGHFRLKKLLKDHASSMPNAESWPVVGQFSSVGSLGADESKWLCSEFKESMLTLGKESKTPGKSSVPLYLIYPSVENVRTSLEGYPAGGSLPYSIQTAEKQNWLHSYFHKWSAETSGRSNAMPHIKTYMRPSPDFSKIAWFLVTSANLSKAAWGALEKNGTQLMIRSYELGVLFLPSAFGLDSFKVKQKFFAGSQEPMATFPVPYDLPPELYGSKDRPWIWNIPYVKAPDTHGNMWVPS
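Signal: AlphaScreen proximity between streptavidin donor and anti-FITC acceptor beads on intact substrate. Reaction: Tdp1 1 nM, substrate 15 nM final, 5 min RT after 15 min compound preincubation.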
* hit, by the source's call; [ ] = remark or other dose. The list is not random: actives were taken first. Their share in the collection is about 5.3%. Unless noted, calls come from the whole dose curve; as a rule, active = well fitted inhibition curve with a large enough effect; inconclusive = small, poorly fitted or top-dose-only effect; inactive = no such curve, though single readings can be large or run the other way.

What do the screens show for `CSc1nc(N(CCO)CCO)c2sc3nc(-c4ccco4)c4c(c3c2n1)CCC4`?
HP1b binding inh: 11µM*; CtBP-E1A blk: inconclusive; BAZ2B inh: inconclusive; Six1-Eya2 inh: inconclusive; JMJD2A Tudor inh: -35%[11.4 µM]; TDP1 block: 1%

How did CCS(=O)(=O)N1CCN(Cc2ccncc2)CC1 do in these assays?
HP1b binding inh: 50µM*; CtBP-E1A blk: 11; BAZ2B inh: 35µM*; Six1-Eya2 inh: 0; JMJD2A Tudor inh: 3.5µM*; TDP1 block: -3%

What do the screens show for `COc1ccc(NS(=O)(=O)c2ccc3[nH]c4c(c3c2)CCCC4)c(OC)c1`?
HP1b binding inh: -32%; BAZ2B inh: inconclusive; JMJD2A Tudor inh: inconclusive; TDP1 block: 7%

Results for COc1cccc([C@H](O)Cn2cc(-c3cccc(CON=C(C)C)c3)nn2)c1 ?
TDP1 block: 3%[21 µM]

How did Cc1cc(S(=O)(=O)ON2C(=O)c3ccccc3C2=O)ccc1F do in these assays?
HP1b binding inh: inconclusive; BAZ2B inh: -26%; Six1-Eya2 inh: 3; JMJD2A Tudor inh: 79µM*; TDP1 block: -13%

What do the screens show for `CCOC(=O)c1cnc(-n2[nH]c(C)c(Cc3ccccc3)c2=O)[nH]c1=O`?
HP1b binding inh: 61%; CtBP-E1A blk: -92*; BAZ2B inh: 2µM*; Six1-Eya2 inh: -82*; JMJD2A Tudor inh: 7.9µM*; TDP1 block: 9%

How did CN(C)c1ccc(NC(=O)CSc2nc(N)c(C(=O)Nc3ccc(N(C)C)cc3)s2)cc1 do in these assays?
HP1b binding inh: inconclusive; CtBP-E1A blk: inconclusive; BAZ2B inh: 20µM*; Six1-Eya2 inh: -7; JMJD2A Tudor inh: inconclusive; TDP1 block: 10%

What do the screens show for `O=C(NCC(c1ccc2c(c1)OCO2)N1CCOCC1)c1c(F)cccc1F` (stereo unspecified)?
HP1b binding inh: 4%[57 µM]; BAZ2B inh: -2%; JMJD2A Tudor inh: -11%; TDP1 block: 3%

How did CC1CCC(NCC(=O)Nc2cccc(S(N)(=O)=O)c2)CC1 (stereo unspecified) do in these assays?
HP1b binding inh: -31%; CtBP-E1A blk: -5; BAZ2B inh: 79µM*; Six1-Eya2 inh: 2; JMJD2A Tudor inh: 22µM*

What do the screens show for `CCOc1ccc(N(C(=O)c2ccccc2F)S(=O)(=O)c2ccc3c(c2)n(C)c(=O)n3C)cc1`?
HP1b binding inh: 28%; BAZ2B inh: -5%; JMJD2A Tudor inh: -13%; TDP1 block: 5%

Results for N#Cc1nc(N2CCCC2)nc(N(c2ccccc2)c2ccccc2)n1 ?
HP1b binding inh: 21%[57 µM]; JMJD2A Tudor inh: -17%[57.1 µM]; TDP1 block: -1%

How did CC(=O)Nc1ccc(OCCOc2ccc(/C=C3\C(=N)N4N=C(C)SC4=NC3=O)cc2)cc1 do in these assays?
HP1b binding inh: 15%; CtBP-E1A blk: 0; BAZ2B inh: -15%; Six1-Eya2 inh: 11; JMJD2A Tudor inh: -21%

Results for CCOC(=O)c1c(C)[nH]c(C)c1S(=O)(=O)N1CCN(c2ccc(F)cc2)CC1 ?
HP1b binding inh: 41%; BAZ2B inh: 71µM*; Six1-Eya2 inh: -3; JMJD2A Tudor inh: 4%; TDP1 block: 5%

How did Cc1cccc(NC(=O)c2sc3nc(N)c(C#N)cc3c2N)c1 do in these assays?
HP1b binding inh: 12%; CtBP-E1A blk: inconclusive; BAZ2B inh: -10%; Six1-Eya2 inh: inconclusive; JMJD2A Tudor inh: 35µM*; TDP1 block: 1%

What do the screens show for `CN(CCCN(Cc1ccc(Cl)cc1)c1ccc(Br)cn1)C(=S)NCCCc1cnc[nH]1`?
HP1b binding inh: inconclusive; JMJD2A Tudor inh: 56µM*

What do the screens show for `COc1cccc(CN2CCN(Cc3ccon3)CC2CCO)c1` (stereo unspecified)?
HP1b binding inh: 64%; CtBP-E1A blk: -2; BAZ2B inh: 3%; Six1-Eya2 inh: 15; JMJD2A Tudor inh: -3%

What do the screens show for `O=C(NCCN1CCOCC1)C1(C(F)(F)F)C/C(=C\CCO)CCCO1` (stereo unspecified)?
HP1b binding inh: 30%; JMJD2A Tudor inh: 6%; TDP1 block: 8%

How did COC(=O)C1=C(C)N(Cc2ccccc2)C(=NCc2ccco2)N[C@H]1c1ccc(Br)cc1 do in these assays?
BAZ2B inh: 79µM*

What do the screens show for `Cc1cc(C)c2c(CC(=O)NN(C)C)coc2c1`?
HP1b binding inh: 15%; CtBP-E1A blk: -9; BAZ2B inh: -6%; Six1-Eya2 inh: 1; JMJD2A Tudor inh: -6%; TDP1 block: 0%

What do the screens show for `Cc1ccc(-c2nnc(-c3cccc(Br)c3)o2)cc1`?
HP1b binding inh: -7%; CtBP-E1A blk: 5; BAZ2B inh: 8%; Six1-Eya2 inh: 5; JMJD2A Tudor inh: 50µM*; TDP1 block: 4%

How did Cc1nnc(N2C(=O)c3oc4ccccc4c(=O)c3C2c2ccc(F)cc2)s1 (stereo unspecified) do in these assays?
HP1b binding inh: 26%; BAZ2B inh: 1%; JMJD2A Tudor inh: 4%; TDP1 block: 4%

How did Clc1ccc(CN2CCN(c3ncccn3)CC2)cc1 do in these assays?
HP1b binding inh: 12%; CtBP-E1A blk: -1; BAZ2B inh: inconclusive; Six1-Eya2 inh: -3; JMJD2A Tudor inh: 13µM*

What do the screens show for `COc1ccc(CCNCC(=O)Nc2c(C)cc(C)cc2C)cc1OC`?
HP1b binding inh: 87%; CtBP-E1A blk: 0; BAZ2B inh: 6%; Six1-Eya2 inh: 0; JMJD2A Tudor inh: -9%

Results for Cc1cc2nc(-c3cc(NC(=O)c4cc5ccccc5o4)ccc3Cl)oc2cc1C ?
HP1b binding inh: 125%; BAZ2B inh: 1%; JMJD2A Tudor inh: -10%; TDP1 block: 0%[12.3 µM]

What do the screens show for `O=C1C(c2ccc(F)cc2)N(CCc2ccccc2)C(=O)CN1C1CCCCC1` (stereo unspecified)?
HP1b binding inh: 26%; BAZ2B inh: 1%; JMJD2A Tudor inh: -28%; TDP1 block: 0%

How did O=C1c2ccccc2C(=O)N1c1cccc(Cl)c1 do in these assays?
JMJD2A Tudor inh: -13%; TDP1 block: 0%

How did CCc1ccccc1NC1Nc2cc(C)nn2S1 (stereo unspecified) do in these assays?
HP1b binding inh: 17%; CtBP-E1A blk: 0; BAZ2B inh: -26%; Six1-Eya2 inh: -3; JMJD2A Tudor inh: inconclusive; TDP1 block: 2%

Results for Fc1ccccc1CN1CCCCCCC1 ?
HP1b binding inh: inconclusive; CtBP-E1A blk: 5; BAZ2B inh: 50µM*; Six1-Eya2 inh: 2; JMJD2A Tudor inh: 4µM*; TDP1 block: -4%
